# Measurements published in PubChem BioAssay AID1259343 (VanderVen Lab, College of Veterinary Medicine, Cornell …, 2017).
# Hit rate of the full screen: of about 6,200 compounds, about 2,900 (47%) were called active. So high a share suggests a set chosen from earlier hits. Some of the results follow. Unmarked numbers belong to inactive results. No stated cut-off is given here; in the data, active means inhibition above about 50%; inactive means the rest.
# Test: Mycobacterium tuberculosis growth inhibition, primary screen (AID 1259343)
# Conditions: inhibition: at 10 µM, hits give high values; outcome: 10 uM
row,SMILES,inhibition
1,O=C(NC1CCCCC1)c1c(O)nc2ccccn2c1=O,42.4%
2,O=c1c(Sc2ccc(Cl)cc2)c(O)c2c(n1-c1ccccc1)CCCC2,40.5%
3,c1ccc(-c2nc(-c3ccc4c(c3)OCO4)cs2)cc1,-16.4%
4,COC(=O)c1cnc(NC(=O)c2cc(F)cc(Br)c2)s1,19.9%
5,O=C(Nc1ccc(Cl)c(Cl)c1)c1occc1COc1ccccc1,32.6%
6,CCn1c(C)c(C(=O)CN(C(=O)c2ccc(Br)cc2)C2CCCCC2)c(C)c1C(=O)OC,22.6%
7,O=C1OC(c2ccc(Cl)cc2)=NC1=Cc1ccc2c(c1)OCO2,15.6%
8,CN(Cc1nnc(-c2ccc(F)cc2)o1)C1C2CCOC2C1(C)C (configuration not stated),21.1%
9,CN(Cc1nc(COc2ccccc2)no1)CC1Cc2ccccc2O1 (configuration not stated),53.6% (active)
10,COC(=O)c1sc2c(c1N)CCC(C(C)(C)C)C2 (configuration not stated),29.1%
11,COc1ccc(NC(C)c2nc(-c3ccco3)no2)cc1 (configuration not stated),94.9% (active)
12,NC(c1csc(Nc2nncc3ccccc23)n1)C1CCCCC1 (configuration not stated),97.4% (active)
13,O=[N+]([O-])c1cccnc1Oc1ccc(Oc2ccccc2)cc1,94.5% (active)
14,COc1ccc(C23CC4CC(CC(C(=O)O)(C4)C2)C3)c(F)c1,21.2%
15,O=C(CC12CC3CC(CC(C3)C1)C2)N=C1N=C2C=CC=CN2Cc2ccccc21,-15.7%
16,COc1cccc(-c2ccc(NC(=O)C3CCCN(Cc4cnc(N(C)C)s4)C3)cc2)c1 (configuration not stated),48.7%
17,COc1ccc(OCCSc2nnnn2-c2ccc(OC)cc2)cc1,-17.4%
18,Cc1csc(C(C#N)C(=O)Nc2ccccc2)n1 (configuration not stated),-32.9%
19,NC(=S)c1cc2ccccc2oc1=O,101% (active)
20,CC1CC1C(=O)Nc1ccccc1N1CCc2ccccc2C1 (configuration not stated),81.4% (active)
21,O=S(Cc1cccc(C(F)(F)F)c1)Cc1ccc(Cl)cc1Cl (configuration not stated),42.1%
22,Cc1ccc(OCCN(C)Cc2nc(-c3cccc(Cl)c3)no2)cc1,35%
23,O=c1c(Cl)c(Cl)cnn1-c1ccc(NC2CC2)c(Cl)c1,91.2% (active)
24,O=C(CSc1nnc(CCn2ccc(=O)[nH]c2=O)o1)N1CCc2ccccc2C1,4.33%
25,CN1N=C(CC(=O)Nc2ccc(-n3nccc3C(F)(F)F)cc2)CC1=O,87.8% (active)
26,COC(=O)C1=C(C(=O)OC)SC(=C2C(=S)C(C)(C)Nc3ccccc32)S1,27.1%

row,SMILES,inhibition
1,CN(C)C=Nc1ccc(OC(F)F)c(Cl)c1,92% (active)
2,CC(C)Oc1ccc(CNC(=O)c2cc(Cl)ccc2F)cn1,-0.38%
3,Cc1cc(C)c(-c2nc3cc(NC(=O)c4cccs4)ccc3o2)c(C)c1,42.8%
4,Cc1nn(-c2ccccc2)c2[nH]c(=O)c(C#N)c(-c3cccs3)c12,64.4% (active)
5,CC(C)(C)c1cc(/C=C(\C#N)C(N)=S)cc(C(C)(C)C)c1O,102% (active)
6,Oc1ccc2ccccc2c1C=NNc1nnc(-c2ncc[nH]2)c2ccccc12,99% (active)
7,c1ccc(Cc2nnc(SCc3cccc4ccccc34)o2)cc1,4.35%
8,CCCCN(C)C1=CC2=CC(=C(C#N)C#N)CCC2CC1 (configuration not stated),45.5%
9,CCCN(CC(=O)N(Cc1ccccc1)Cc1sccc1C)C(=O)Nc1ccc(C(=O)OCC)cc1,89.4% (active)
10,COc1ccc(-c2nnc(SCC(=O)NC(C)(C)C)o2)cc1,38.2%
11,CC(NCC1(c2ccccc2)CCCC1)c1nnc(-c2ccccc2)o1 (configuration not stated),-0.11%
12,CCOP1(=S)C(=C2N(C)c3ccccc3C2(C)C)C=NN1c1ccccc1 (configuration not stated),27.1%
13,CN(C)c1cc(C(=O)NCc2ccc(Cl)s2)ccn1,-1.2%
14,Cc1ccc(C(=O)NCc2ccc(-c3ccc(O)cc3)cc2)o1,40.6%
15,c1ccc2oc(N3CCN(Cc4ccc(C5CCCO5)s4)CC3)nc2c1 (configuration not stated),90.8% (active)
16,COc1ccccc1OCCCCOc1ccc(I)cc1,91.3% (active)
17,Cc1ccc(C=NNC(=S)NC2CCCCC2)o1,101% (active)
18,Nc1c(S(=O)(=O)c2ccccc2)c2nc3ccccc3nc2n1-c1cccc(S(N)(=O)=O)c1,19.5%
19,CC(C)(O)C#Cc1ccc(C(=O)NCc2cnn(-c3ccc(F)cc3)c2)o1,36.3%
20,O=C(NCCc1c[nH]c2ccccc12)c1cn(Cc2ccccc2Cl)nn1,21.3%
21,CCOc1ccc(Br)c(C=Nc2ccc3oc(=O)ccc3c2)c1O,81.3% (active)
22,Cc1cc(=O)[nH]c(-n2nc(C)cc2NC(=O)COc2ccc(F)cc2)n1,99.8% (active)
23,O=C1c2sc3nnc(-c4ccccc4)c(=O)n3c2C(=O)N1c1cccc(Cl)c1Cl,90.4% (active)
24,CCOC(=O)C1(Cc2cccc(Cl)c2)CCCN(C(=O)CCC(F)(F)F)C1 (configuration not stated),-43.9%
25,COc1ccc(Oc2ccc(C(=O)NCCc3cnc[nH]3)cc2)cc1,52.5% (active)
26,Cc1cc(C(F)(F)F)c2c(n1)sc1c(O)cc(=O)[nH]c12,27.2%

row,SMILES,inhibition
1,Cn1c(COc2cccc3ccccc23)nc2ccccc21,-3.53%
2,c1ccc(CCC2CCN(Cc3nc(COc4ccccc4)no3)CC2)cc1,inactive
3,CCCC(=O)N1CCCC1C(=O)Nc1ccc(-c2ccccc2)nn1 (configuration not stated),-13%
4,O=C(Cc1cc(-c2cc3ccccc3o2)on1)NCCC1=CCCCC1,32.4%
5,Cc1cc([N+](=O)[O-])cc(C(C)(C)C)c1O,101% (active)
6,CCCc1nn(-c2cccc(Cl)c2)c([O-])c1C1=C([n+]2cccc(CC)c2)C(=O)N(CC(C)C)C1=O,41.4%
7,CCCCc1ccc(N=Cc2nc(/C=C/c3cccc([N+](=O)[O-])c3)oc2O)cc1,84.9% (active)
8,COc1cccc(C(=O)Nc2cc(-c3ccco3)nn2-c2nc(C)c(C)c(=O)[nH]2)c1OC,98.4% (active)
9,COc1ncc(CN2CCCC(CCc3ccccc3C(F)(F)F)C2)cn1 (configuration not stated),77.6% (active)
10,O=C(Nc1cccc(-c2ccco2)c1)C1CCN(C(=O)Cc2ccsc2)CC1,95.1% (active)
11,Fc1ccccc1-n1cc(-c2ccnc(NC3CCC3)n2)cn1,20.1%
12,c1ccc(-c2nc(Nc3ccc4c(c3)OCCO4)c3ccccc3n2)cc1,-17%
13,O=C(Nc1ccc(-n2cccc2)cc1)C1=COC2=NC(=O)N(Cc3ccccc3)CCN12,84.6% (active)
14,CCCc1cc(=O)[nH]c(-n2nc(C)cc2NC(=O)CC(c2ccccc2)c2ccccc2)n1,101% (active)
15,c1ccc(OCc2noc(CN3CCN(c4ccccn4)CC3)n2)cc1,43%
16,O=[N+]([O-])c1cnc(Nc2cccc(O)c2)c([N+](=O)[O-])c1,75.9% (active)
17,Fc1ccc(Nc2nc3cc(Cl)ccc3o2)cc1Cl,-2.2%
18,CCOC(=O)N1CCN(C(=O)c2cc(COc3ccc(C)c(C)c3)on2)CC1,74.9% (active)
19,S=C(NNc1ccccc1)NC12CC3CC(CC(C3)C1)C2,84.2% (active)
20,O=[N+]([O-])c1cc(NS(=O)(=O)c2cc(Cl)cc(Cl)c2)ccc1Cl,21.6%
21,O=C(Nn1cnc2ccccc21)c1ccccc1SC1CCS(=O)(=O)C1 (configuration not stated),-8.68%
22,CC1Cc2cc(-c3cc(C(=O)O)no3)ccc2O1 (configuration not stated),27.8%
23,Cc1ccc2ncn(Cc3nc(-c4ccc(C)c(F)c4)no3)c(=O)c2c1,-6.02%
24,Oc1c(Cl)cc(Cl)c(Cl)c1Cc1c(O)c(Cl)cc(Cl)c1Cl,102% (active)
25,COc1cccc(CC(=O)N2CCOC(COc3ccc(F)cc3)C2)c1 (configuration not stated),24%
26,c1cc(NC2CCCCCCC2)cc(-c2cnco2)c1,71.3% (active)

row,SMILES,inhibition
1,Cn1c(=O)cc2c3c(cccc31)C(=O)c1ccccc1-2,11.1%
2,CSc1nsc(SCC2=NNC(=O)c3ccccc3O2)n1,101% (active)
3,CC(C)c1cc(=O)[nH]c(-n2nc(-c3cccs3)cc2NC(=O)c2cccs2)n1,99.1% (active)
4,COc1ccc(OCCCOc2cccc(Cl)c2Cl)cc1,18.8%
5,Cc1nc2cc(NC(=O)C3(C)CCc4c(C)c(O)c(C)c(C)c4O3)ccc2s1 (configuration not stated),68.5% (active)
6,Cc1cc(=O)[nH]c(-n2nc(C)cc2NC(=O)c2ccc(C)c(C)c2)n1,100% (active)
7,Cc1cc(NC(=O)c2cccc(C(F)(F)F)c2)n(-c2nc(C)c(C)c(=O)[nH]2)n1,33.9%
8,CN(C)c1ccc(NC(=O)C2C[C@H]2c2ccccc2)cc1C(=O)NC1CCCCC1 (some centres not stated),20%
9,O=C(CCC(=O)c1ccc(-c2ccccc2)cc1)NC1=NCCS1,33.8%
10,CCC(C)(C)C1CCc2sc3ncnc(NCCN4CCOCC4)c3c2C1 (configuration not stated),85% (active)
11,CC(C)c1nc(CC(=O)N(C)Cc2ccc(C3CC3C)o2)cs1 (configuration not stated),83.2% (active)
12,CCc1cc(=O)[nH]c(-n2nc(C)cc2NC(=O)c2ccccc2SC)n1,99.7% (active)
13,Cc1cc(C2=NNC(=NC3CC3)SC2)c(C)n1-c1ccccc1F,95.9% (active)
14,COc1cccc(CC2(CO)CCCN(C(=O)CCCc3ccc(Cl)cc3)C2)c1 (configuration not stated),20.4%
15,O=C(O)c1cc(-c2cccs2)nn1-c1ccc(Cl)c(Cl)c1,51.3% (active)
16,COc1ccc(Cn2c(C3CCCCC3)nc3oc4ccccc4c(=O)c3c2=O)cc1,-20.8%
17,Cc1cc(=O)[nH]c(-n2nc(C3CC3)cc2NC(=O)c2cc3ccccc3o2)n1,-20.2%
18,CC(C)OCCCNc1ncnc2c1c(-c1ccccc1)cn2-c1ccccc1,101% (active)
19,N#Cc1ccc(Nc2ccc(N3CCCC3)c(F)c2)nc1,48.8%
20,C(=C\c1ccccc1)/CSc1n[nH]c(-c2cccnc2)n1,96.6% (active)
21,Cc1ccc(NC(=O)c2ccc([N+](=O)[O-])s2)cc1,78.9% (active)
22,COc1ccc(COc2ccc(Cl)cc2C(N)=O)cc1F,27.6%
23,CC1(C(=O)NCc2cccc3ccccc23)CCN1CCCc1ccccc1 (configuration not stated),32.3%
24,O=S(=O)(Nc1ccc(Br)cc1)c1ccc(Cl)s1,95.3% (active)
